# Assay results as given in article PMC7862700, “An all-to-all approach to the identification of sequence-specific readers for epigenetic DNA modifications on cytosine”.
# What was measured:
# Assay in all cases: DAPPL (digital affinity profiling via proximity ligation, sequencing); 10 mM Tris-HCl pH 7.5, 50 mM NaCl, 1 mM DTT, 4% glycerol, room temperature, 30 min; GST-TFs on glutathione beads, 16-mer random dsDNA library, 0.1% formaldehyde crosslink after washing; high values mean tight binding
# FEV = target: T1, FEV (Homo sapiens, UniProt Q99581 1-238); conditions: protein: recombinant; tags: N-terminal GST; dsDNA, one strand shown
# T1 sequence: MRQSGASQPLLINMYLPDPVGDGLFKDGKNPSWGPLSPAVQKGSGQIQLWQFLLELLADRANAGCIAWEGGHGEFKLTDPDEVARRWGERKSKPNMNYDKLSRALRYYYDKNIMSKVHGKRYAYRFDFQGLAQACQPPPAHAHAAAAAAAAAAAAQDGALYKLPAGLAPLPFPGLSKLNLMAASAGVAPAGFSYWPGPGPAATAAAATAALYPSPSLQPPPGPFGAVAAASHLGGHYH
# Method in brief: (§1)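 In yeast, human transcription factors were expressed with a GST fusion, then pulled down on glutathione beads and given DNA barcodes. Pooled with a tag-only sample, they were exposed to 200 nmole of a 16-mer random double-stranded DNA library (Tris/NaCl/DTT/glycerol buffer, room temperature, 30 min), washed, crosslinked with 0.1% formaldehyde, proximity-ligated using BsaI/T4 ligase for 1 h at 37 °C, PCR-amplified and read on an Illumina NextSeq500. Each hexamer's frequency of reads for a factor, divided by the matching frequency for the tag-only sample, gives the binding signal.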
# ETV5 = ETV5 (Homo sapiens, UniProt P41161 1-510); conditions: protein: recombinant; tags: N-terminal GST; dsDNA, one strand shown
# Chain of ETV5 (P41161 whole entry): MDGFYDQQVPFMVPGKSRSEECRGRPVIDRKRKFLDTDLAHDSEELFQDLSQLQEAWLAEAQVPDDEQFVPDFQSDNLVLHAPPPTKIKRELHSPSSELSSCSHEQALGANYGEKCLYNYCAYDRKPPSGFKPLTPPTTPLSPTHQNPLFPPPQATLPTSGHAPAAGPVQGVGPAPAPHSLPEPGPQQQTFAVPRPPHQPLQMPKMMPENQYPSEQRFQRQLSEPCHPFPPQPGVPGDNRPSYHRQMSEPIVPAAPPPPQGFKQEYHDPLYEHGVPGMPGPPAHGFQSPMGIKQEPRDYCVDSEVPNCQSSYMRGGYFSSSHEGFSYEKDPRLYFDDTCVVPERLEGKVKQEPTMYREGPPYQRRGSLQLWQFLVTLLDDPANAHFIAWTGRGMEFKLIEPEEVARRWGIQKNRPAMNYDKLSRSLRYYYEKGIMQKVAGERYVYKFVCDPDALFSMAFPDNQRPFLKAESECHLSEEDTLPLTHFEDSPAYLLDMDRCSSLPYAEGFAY
# Method in brief: as §1
# HSF1 = HSF1 (Homo sapiens, UniProt Q00613 1-529); conditions: protein: recombinant; tags: N-terminal GST; chain copies: 3; dsDNA, one strand shown
# Chain of HSF1 (Q00613 whole entry): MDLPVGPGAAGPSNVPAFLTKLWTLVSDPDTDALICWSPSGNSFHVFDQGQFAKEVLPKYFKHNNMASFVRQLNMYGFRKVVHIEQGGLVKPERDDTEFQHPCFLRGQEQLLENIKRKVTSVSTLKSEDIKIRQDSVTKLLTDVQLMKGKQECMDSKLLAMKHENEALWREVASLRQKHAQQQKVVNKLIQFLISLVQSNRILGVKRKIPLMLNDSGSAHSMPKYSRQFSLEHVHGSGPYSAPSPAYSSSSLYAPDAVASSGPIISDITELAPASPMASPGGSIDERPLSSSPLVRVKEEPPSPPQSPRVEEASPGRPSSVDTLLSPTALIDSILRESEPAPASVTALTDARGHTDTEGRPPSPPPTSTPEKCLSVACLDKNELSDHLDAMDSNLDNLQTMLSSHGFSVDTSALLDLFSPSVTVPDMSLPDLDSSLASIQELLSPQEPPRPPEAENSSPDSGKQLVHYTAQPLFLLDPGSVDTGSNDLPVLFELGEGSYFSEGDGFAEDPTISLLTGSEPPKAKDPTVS
# Method in brief: as §1
# SPIC = target: T2, SPIC (Homo sapiens, UniProt Q8N5J4 1-248); conditions: protein: recombinant; tags: N-terminal GST; dsDNA, one strand shown
# T2 sequence: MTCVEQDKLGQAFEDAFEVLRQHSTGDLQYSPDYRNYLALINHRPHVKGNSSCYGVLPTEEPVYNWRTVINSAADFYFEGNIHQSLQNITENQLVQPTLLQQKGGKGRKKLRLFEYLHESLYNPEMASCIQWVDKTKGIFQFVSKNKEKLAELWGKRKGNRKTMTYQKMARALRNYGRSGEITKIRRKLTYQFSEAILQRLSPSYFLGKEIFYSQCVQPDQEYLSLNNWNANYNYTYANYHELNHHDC
# Method in brief: as §1
# ELF4 = ELF4 (Homo sapiens, UniProt Q99607 1-663); conditions: protein: recombinant; tags: N-terminal GST; dsDNA, one strand shown
# Chain of ELF4 (Q99607 whole entry): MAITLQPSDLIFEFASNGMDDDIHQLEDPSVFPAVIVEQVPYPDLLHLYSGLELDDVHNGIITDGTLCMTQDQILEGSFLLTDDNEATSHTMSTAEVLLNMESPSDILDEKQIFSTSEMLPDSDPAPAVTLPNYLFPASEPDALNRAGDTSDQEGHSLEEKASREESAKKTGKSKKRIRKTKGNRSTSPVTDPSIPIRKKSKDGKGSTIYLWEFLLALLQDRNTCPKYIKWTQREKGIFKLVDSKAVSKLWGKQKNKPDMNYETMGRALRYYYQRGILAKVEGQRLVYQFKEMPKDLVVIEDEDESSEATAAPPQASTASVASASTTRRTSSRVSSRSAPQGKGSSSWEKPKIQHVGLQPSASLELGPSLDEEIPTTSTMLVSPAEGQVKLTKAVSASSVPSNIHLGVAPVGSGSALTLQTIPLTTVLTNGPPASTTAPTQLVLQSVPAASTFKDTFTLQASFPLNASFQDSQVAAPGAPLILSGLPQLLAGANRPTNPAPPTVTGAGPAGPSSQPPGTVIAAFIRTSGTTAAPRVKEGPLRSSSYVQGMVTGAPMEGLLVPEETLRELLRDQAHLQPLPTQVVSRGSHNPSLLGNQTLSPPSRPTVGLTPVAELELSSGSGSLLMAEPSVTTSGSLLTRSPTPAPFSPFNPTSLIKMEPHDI
# Method in brief: as §1
# ELK4 = target: T3, ELK4 (Homo sapiens, UniProt P28324-2 1-405); conditions: protein: recombinant; tags: N-terminal GST; dsDNA, one strand shown
# T3 sequence: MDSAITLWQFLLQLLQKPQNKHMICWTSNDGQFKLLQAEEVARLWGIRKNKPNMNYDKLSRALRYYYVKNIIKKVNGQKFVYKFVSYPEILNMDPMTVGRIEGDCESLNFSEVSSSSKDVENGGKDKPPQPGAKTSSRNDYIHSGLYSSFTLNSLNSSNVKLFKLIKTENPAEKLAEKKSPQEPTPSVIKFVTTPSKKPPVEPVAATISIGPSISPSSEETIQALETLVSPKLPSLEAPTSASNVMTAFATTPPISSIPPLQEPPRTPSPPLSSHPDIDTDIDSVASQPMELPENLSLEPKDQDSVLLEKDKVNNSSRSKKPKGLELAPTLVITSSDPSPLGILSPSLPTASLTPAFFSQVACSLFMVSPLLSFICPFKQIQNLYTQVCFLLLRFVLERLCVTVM
# Method in brief: as §1
# ETV2 = target: T4, ETV2 (Homo sapiens, UniProt O00321 1-342); conditions: protein: recombinant; tags: N-terminal GST; dsDNA, one strand shown
# T4 sequence: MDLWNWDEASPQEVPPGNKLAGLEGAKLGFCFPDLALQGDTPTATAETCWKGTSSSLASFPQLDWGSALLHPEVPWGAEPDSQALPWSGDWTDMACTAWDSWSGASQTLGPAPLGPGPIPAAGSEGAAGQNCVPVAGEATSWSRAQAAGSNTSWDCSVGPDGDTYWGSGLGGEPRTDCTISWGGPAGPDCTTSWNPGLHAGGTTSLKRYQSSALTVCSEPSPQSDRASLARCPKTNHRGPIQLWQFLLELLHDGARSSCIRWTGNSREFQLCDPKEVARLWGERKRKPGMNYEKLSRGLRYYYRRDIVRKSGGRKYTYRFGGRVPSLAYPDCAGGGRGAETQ
# Method in brief: as §1
# ELF3 = target: T5, ELF3 (Homo sapiens, UniProt P78545 1-371); conditions: protein: recombinant; tags: N-terminal GST; dsDNA, one strand shown
# T5 sequence: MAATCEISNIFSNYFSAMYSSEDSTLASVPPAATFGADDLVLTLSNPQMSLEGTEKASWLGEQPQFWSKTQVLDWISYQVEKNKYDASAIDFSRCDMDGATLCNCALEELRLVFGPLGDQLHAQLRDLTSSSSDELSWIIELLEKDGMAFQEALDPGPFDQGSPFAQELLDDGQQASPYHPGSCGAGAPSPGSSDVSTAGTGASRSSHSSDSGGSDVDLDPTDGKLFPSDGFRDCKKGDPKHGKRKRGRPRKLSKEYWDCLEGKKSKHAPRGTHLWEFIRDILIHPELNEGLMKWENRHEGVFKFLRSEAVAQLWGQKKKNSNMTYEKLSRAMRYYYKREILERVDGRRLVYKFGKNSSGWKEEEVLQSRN
# Method in brief: as §1
# CRX = CRX (Homo sapiens, UniProt O43186 1-299); conditions: protein: recombinant; tags: N-terminal GST; dsDNA, one strand shown
# Chain of CRX (O43186 whole entry): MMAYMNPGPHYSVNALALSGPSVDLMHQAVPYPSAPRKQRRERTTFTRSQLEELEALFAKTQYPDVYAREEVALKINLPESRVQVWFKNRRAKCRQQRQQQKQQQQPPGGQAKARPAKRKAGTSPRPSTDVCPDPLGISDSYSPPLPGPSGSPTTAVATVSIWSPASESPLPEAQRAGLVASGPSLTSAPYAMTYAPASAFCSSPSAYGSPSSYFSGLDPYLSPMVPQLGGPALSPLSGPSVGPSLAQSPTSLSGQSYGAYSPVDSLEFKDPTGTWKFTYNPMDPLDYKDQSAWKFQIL
# Method in brief: as §1
# ETV1 = ETV1 (Homo sapiens, UniProt P50549 1-477); conditions: protein: recombinant; tags: N-terminal GST; dsDNA, one strand shown
# Chain of ETV1 (P50549 whole entry): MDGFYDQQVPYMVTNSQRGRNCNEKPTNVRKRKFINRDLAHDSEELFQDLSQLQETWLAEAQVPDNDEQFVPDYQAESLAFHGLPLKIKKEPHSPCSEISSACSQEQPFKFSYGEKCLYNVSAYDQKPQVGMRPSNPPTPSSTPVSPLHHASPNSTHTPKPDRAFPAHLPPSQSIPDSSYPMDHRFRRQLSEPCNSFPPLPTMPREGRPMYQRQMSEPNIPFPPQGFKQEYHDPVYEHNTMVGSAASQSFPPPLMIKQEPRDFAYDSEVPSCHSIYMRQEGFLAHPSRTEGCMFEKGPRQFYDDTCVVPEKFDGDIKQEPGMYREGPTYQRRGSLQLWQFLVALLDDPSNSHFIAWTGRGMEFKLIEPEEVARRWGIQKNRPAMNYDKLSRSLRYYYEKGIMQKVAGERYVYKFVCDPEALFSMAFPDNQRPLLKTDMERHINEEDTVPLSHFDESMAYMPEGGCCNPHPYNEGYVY
# Method in brief: as §1
# ERF = target: T6, ERF (Homo sapiens, UniProt P50548 1-548); conditions: protein: recombinant; tags: N-terminal GST; dsDNA, one strand shown
# T6 sequence: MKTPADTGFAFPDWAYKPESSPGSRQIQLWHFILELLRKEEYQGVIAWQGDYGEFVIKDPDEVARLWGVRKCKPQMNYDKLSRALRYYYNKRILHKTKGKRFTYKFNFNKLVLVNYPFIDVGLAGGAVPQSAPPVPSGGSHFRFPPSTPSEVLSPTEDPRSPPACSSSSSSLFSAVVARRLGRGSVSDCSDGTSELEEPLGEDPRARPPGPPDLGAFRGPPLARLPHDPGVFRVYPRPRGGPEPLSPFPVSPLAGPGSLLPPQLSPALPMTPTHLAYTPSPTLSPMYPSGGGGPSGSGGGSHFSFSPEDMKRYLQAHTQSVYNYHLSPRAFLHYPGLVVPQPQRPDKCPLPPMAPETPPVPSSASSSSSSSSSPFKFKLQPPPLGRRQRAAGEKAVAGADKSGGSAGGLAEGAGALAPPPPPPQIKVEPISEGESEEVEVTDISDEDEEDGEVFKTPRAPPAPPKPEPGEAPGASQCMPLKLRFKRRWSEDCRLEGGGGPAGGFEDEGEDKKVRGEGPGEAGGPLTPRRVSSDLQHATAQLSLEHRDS
# Method in brief: as §1
# ETV3L = target: T7, ETV3L (Homo sapiens, UniProt Q6ZN32 1-361); conditions: protein: recombinant; tags: N-terminal GST; dsDNA, one strand shown
# T7 sequence: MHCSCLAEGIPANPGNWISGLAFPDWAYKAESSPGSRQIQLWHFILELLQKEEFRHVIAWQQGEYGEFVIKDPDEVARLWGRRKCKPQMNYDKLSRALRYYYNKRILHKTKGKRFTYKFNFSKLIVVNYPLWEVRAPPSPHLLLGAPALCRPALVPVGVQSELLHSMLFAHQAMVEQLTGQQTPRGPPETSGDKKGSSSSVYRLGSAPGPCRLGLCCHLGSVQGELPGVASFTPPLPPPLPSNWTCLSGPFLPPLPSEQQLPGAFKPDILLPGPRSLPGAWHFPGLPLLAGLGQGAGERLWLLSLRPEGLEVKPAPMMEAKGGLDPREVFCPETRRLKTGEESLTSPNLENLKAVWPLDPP
# Method in brief: as §1
# ETS2 = target: T8, ETS2 (Homo sapiens, UniProt P15036 1-469); conditions: protein: recombinant; tags: N-terminal GST; dsDNA, one strand shown
# T8 sequence: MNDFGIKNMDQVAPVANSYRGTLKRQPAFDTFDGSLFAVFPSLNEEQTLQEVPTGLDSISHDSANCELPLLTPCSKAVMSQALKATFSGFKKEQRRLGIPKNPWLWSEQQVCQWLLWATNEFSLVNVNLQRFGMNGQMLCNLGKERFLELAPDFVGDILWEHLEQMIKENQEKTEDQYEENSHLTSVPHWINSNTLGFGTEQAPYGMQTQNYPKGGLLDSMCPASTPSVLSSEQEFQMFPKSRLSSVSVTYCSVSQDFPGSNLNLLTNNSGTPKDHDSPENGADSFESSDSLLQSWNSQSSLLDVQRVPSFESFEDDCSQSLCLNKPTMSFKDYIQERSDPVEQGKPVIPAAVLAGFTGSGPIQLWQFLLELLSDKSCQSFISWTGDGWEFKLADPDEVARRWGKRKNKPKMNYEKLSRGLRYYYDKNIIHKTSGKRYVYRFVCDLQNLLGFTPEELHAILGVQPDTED
# Method in brief: as §1
# SPDEF = target: T9, SPDEF (Homo sapiens, UniProt O95238 1-335); conditions: protein: recombinant; tags: N-terminal GST; dsDNA, one strand shown
# T9 sequence: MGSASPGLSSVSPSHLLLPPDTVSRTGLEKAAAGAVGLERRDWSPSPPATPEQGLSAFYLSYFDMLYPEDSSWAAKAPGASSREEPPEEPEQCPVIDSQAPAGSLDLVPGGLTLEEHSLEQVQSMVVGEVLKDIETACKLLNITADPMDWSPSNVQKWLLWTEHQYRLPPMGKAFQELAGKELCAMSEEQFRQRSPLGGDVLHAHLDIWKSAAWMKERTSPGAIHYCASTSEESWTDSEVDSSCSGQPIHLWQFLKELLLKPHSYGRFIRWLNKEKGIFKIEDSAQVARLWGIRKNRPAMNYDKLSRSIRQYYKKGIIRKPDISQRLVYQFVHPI
# Method in brief: as §1
# ETV7 = target: T10, ETV7 (Homo sapiens, UniProt Q9Y603 1-341); conditions: protein: recombinant; tags: N-terminal GST; dsDNA, one strand shown
# T10 sequence: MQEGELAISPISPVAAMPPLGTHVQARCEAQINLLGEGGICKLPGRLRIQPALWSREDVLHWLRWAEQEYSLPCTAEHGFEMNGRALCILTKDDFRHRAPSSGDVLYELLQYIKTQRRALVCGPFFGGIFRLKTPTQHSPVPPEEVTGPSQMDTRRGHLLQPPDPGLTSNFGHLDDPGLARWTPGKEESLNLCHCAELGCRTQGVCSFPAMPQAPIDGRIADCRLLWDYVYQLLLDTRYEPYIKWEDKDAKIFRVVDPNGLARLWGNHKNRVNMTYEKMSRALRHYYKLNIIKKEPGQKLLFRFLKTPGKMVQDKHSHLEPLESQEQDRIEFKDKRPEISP
# Method in brief: as §1
# ELF5 = target: T11, ELF5 (Homo sapiens, UniProt Q9UKW6-2 1-255); conditions: protein: recombinant; tags: N-terminal GST; dsDNA, one strand shown
# T11 sequence: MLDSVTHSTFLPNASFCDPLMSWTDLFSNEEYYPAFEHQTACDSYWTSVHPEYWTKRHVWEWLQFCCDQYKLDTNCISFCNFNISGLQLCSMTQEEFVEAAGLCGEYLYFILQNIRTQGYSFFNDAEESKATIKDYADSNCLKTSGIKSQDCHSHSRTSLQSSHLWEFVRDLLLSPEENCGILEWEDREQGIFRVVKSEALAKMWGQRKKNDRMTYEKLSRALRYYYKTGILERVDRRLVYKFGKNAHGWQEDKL
# Method in brief: as §1
# ETV3 = target: T12, ETV3 (Homo sapiens, UniProt P41162-2 1-143); conditions: protein: recombinant; tags: N-terminal GST; dsDNA, one strand shown
# T12 sequence: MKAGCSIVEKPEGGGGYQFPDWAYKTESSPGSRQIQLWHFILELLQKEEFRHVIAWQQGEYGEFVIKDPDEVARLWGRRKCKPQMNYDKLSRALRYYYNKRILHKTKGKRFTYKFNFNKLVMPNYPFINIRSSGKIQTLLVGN
# Method in brief: as §1
# ETV6 = ETV6 (Homo sapiens, UniProt P41212 1-452); conditions: protein: recombinant; tags: N-terminal GST; dsDNA, one strand shown
# Chain of ETV6 (P41212 whole entry): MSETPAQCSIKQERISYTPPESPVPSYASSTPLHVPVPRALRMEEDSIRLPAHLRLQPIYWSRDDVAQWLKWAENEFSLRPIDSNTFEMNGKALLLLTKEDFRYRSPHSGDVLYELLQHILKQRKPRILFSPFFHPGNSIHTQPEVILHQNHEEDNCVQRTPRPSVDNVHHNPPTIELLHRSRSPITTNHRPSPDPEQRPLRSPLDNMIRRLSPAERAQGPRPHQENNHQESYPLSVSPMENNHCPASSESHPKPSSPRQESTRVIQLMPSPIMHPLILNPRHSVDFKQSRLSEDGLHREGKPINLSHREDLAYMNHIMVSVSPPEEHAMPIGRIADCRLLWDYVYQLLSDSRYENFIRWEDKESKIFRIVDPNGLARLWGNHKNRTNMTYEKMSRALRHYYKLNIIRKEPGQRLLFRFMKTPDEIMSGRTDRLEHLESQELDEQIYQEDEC
# Method in brief: as §1
sequence,measurement,setting,value
CTAAAT,binding signal,FEV,"1.3 fold enrichment (6-mer frequency, TF over GST control)"
same,binding signal,ETV5,"1.42 fold enrichment (6-mer frequency, TF over GST control)"
same,binding signal,HSF1,"1.59 fold enrichment (6-mer frequency, TF over GST control)"
same,binding signal,SPIC,"1.38 fold enrichment (6-mer frequency, TF over GST control)"
same,binding signal,ELF4,"1.36 fold enrichment (6-mer frequency, TF over GST control)"
same,binding signal,ELK4,"1.42 fold enrichment (6-mer frequency, TF over GST control)"
same,binding signal,ETV2,"1.33 fold enrichment (6-mer frequency, TF over GST control)"
same,binding signal,ELF3,"1.46 fold enrichment (6-mer frequency, TF over GST control)"
same,binding signal,CRX,"1.9 fold enrichment (6-mer frequency, TF over GST control)"
same,binding signal,ETV1,"1.42 fold enrichment (6-mer frequency, TF over GST control)"
same,binding signal,ERF,"1.35 fold enrichment (6-mer frequency, TF over GST control)"
same,binding signal,ETV3L,"1.43 fold enrichment (6-mer frequency, TF over GST control)"
same,binding signal,ETS2,"1.38 fold enrichment (6-mer frequency, TF over GST control)"
same,binding signal,SPDEF,"1.31 fold enrichment (6-mer frequency, TF over GST control)"
same,binding signal,ETV7,"1.34 fold enrichment (6-mer frequency, TF over GST control)"
same,binding signal,ELF5,"1.25 fold enrichment (6-mer frequency, TF over GST control)"
same,binding signal,ETV3,"1.4 fold enrichment (6-mer frequency, TF over GST control)"
same,binding signal,ETV6,"1.3 fold enrichment (6-mer frequency, TF over GST control)"
